# Screening results deposited in PubChem BioAssay by National Center for Advancing Translational Sciences (NCATS).
# Sampled rows, rich in hits. Any-hit rate of the full collection: about 7.4%.
# FLuc modulator = qHTS profiling assay for firefly luciferase inhibitor/activator using purifed enzyme and Km concentrations of substrates (counterscreen for miR-21 project). Luciferin 4-monooxygenase (Photinus pyralis), P08659. purified FLuc, Km substrates, luminescence inhibition. Potency, µM (titrated, usually from 57.5 µM), for inactives: top-dose activity change, negative = inhibition, usual class: inhibitors. 360,000 tested, 6.9% active. AID 588342, 2011;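 also: plate controls were vehicle for no effect and reference inhibitor for full effect; nearly all actives have a fitted effect of over 55% in size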
# Target sequence (P08659 whole entry, looked up): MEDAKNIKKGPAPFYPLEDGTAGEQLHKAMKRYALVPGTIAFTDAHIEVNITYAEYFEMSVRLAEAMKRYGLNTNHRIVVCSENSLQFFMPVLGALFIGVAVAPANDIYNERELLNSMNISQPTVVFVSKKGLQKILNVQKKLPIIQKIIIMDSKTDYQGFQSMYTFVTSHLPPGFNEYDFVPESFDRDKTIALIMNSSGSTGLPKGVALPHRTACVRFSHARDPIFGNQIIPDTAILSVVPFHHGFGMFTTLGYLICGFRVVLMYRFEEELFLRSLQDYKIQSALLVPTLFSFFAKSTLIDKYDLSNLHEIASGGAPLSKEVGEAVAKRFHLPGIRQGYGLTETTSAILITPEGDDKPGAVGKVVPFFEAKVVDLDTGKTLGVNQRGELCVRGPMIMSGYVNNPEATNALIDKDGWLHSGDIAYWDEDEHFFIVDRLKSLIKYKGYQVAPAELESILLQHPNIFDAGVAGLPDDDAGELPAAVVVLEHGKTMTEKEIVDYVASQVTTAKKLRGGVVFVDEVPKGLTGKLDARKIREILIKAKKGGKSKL
#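 Purified P. pyralis luciferase (10nM final) with 10uM D-luciferin and 10uM ATP (Km levels) in 50mM Tris acetate pH 7.5, 10mM Mg acetate, 0.01% Tween-20, 0.05% BSA; qHTS 6-point titration, ~60 µM downward; luminescence read.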
# Rab9 prom act = qHTS Assay for Rab9 Promoter Activators. Huh7 Rab9 promoter-luciferase reporter, luminescence, 24 h. Potency, µM (series often up to 9.22 µM), for the others: at the top dose activation, negative = inhibition, actives largely listed as activators. 320,000 tested, 2.8% active; also: % of control where 0% means no effect; nearly all actives have a fitted effect of over 60% in size
#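 Huh7 cells stably carrying a Rab9 promoter-luciferase reporter, 1500 cells per well in OP-MEM I with 10% FBS, treated with compound 24 hours at 37C. Luciferase activity read by luminescence after 10 minutes with Amplite reagent.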
# NPC1 prom act = qHTS Assay for NPC1 Promoter Activators; Huh7 NPC1 promoter luciferase reporter, 24 h; Potency, µM (highest dose often 9.22 µM), for the others: at the highest dose activation, hits mostly activators; 320,000 tested, 2.4% active; also: % of control where 0% means no effect; nearly all actives have a fitted effect of over 60% in size
#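 Huh7 reporter cells (NPC1 promoter driving luciferase) are dosed with compound for 24 h at 37 °C, 5% CO2; luciferase detection reagent is then added and luminescence measured after 10 min at ambient temperature.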
# SMN2 splice enh = qHTS Assay for Enhancers of SMN2 Splice Variant Expression; 210,000 tested, 2.8% active; AID 1458, 2008; HEK293 SMN2-luciferase splicing reporter, luminescence, 30-36 h; Potency, µM (doses to about 46.1 µM), for inactives: at the top dose activity change, positive = activation, actives largely listed as activators; also: % of control where 0% means no effect; nearly all actives have a fitted effect of over 55% in size
#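 qHTS luciferase splicing reporter: luminescence rises when SMN2 exon 7 is included in transfected HEK293 cells. Compound exposure lasted 30-36 h at 37C, with 4.5 mM final sodium butyrate as control, followed by a ONE-Glo read.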
# ELG1 genotoxic = qHTS screen for small molecules that induce genotoxicity in human embryonic kidney (HEK293T) cells expressing luciferase-tagged ELG1 | HEK293T ELG1-luciferase reporter, luminescence, 16 h | Potency, µM (doses to about 46 µM), for inactives: at the highest dose activity change, positive = activation, actives largely listed as activators | 330,000 tested, 1.3% active; also: % of control where 0% means no effect; nearly all actives have a fitted effect of over 60% in size
#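 Reporter readout depends on ELG1 protein level, which increases with genetic stress. After 16 hr compound exposure at 37 °C, luciferase activity was quantified using ONE-Glo.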
# * = called active by the depositor; ? = inconclusive; / = not tested or not shown; [ ] = dose if it differs, or a comment. Calls follow the shape of the dose curve; as a rule, active = well fitted curve in the direction sought with a large enough effect; inconclusive = small, poorly fitted or top-dose-only effect, or another doubt; inactive = no such curve, though single readings can be large; an effect the other way counts as inactive or inconclusive. Potency is read from the fitted curve at half-maximal effect.
SMILES,FLuc modulator,Rab9 prom act,NPC1 prom act,SMN2 splice enh,ELG1 genotoxic
O=C(COC(=O)/C=C/c1ccco1)Nc1ncc(Cl)cc1Cl,0.9%,1.3%,-2.2%,-14.9%,-0.8%
COc1cccc(/C=N/Nc2nn3cnnc3c3ccccc23)c1,10.7µM*,15.9%,25.1%,-3.9%,8.2%
CCOc1ccc(C(=O)Nc2cccc(NC(=O)c3ccc(C(C)(C)C)cc3)c2)cc1Br,1.51µM*,/,/,?,/
Cn1cc(S(=O)(=O)N2CCCCCC2)cc1C(=O)NCc1ccc(Cl)cc1,-7.1%,/,/,/,/
O=C(Cn1ncc2ccsc2c1=O)N1CCN(c2ccc(F)cc2)CC1,1.4%,/,/,-17.0%,/
Cc1cccc(NC(=O)/C=C/c2ccc(Cl)cc2)n1,1.07µM*,2.24µM*,3.98µM*,3.55µM*,1.0%
CC(C)CCNC(=O)Nc1ccc2c(c1)N(C)C(=O)c1ccccc1S2,-2.3%,/,/,/,/
CC(C)(C)c1ccc(/C=N/NC(=O)C2CCCC2)cc1,19µM*,?,?,/,?
O=C(CN(C(=O)Cn1nnc(-c2ccc(F)cc2)n1)c1ccc(F)cc1)NC1CCCC1,-1.8%,0.6%,-2.3%,/,-2.5%
CCOc1ccc2nc(NC(=O)CCC(=O)c3cccs3)sc2c1,1.9µM*,4.47µM*,3.16µM*,12.6µM*,10.3µM*
COc1ccc(CCNC(=O)COc2ccc(C)nc2[N+](=O)[O-])cc1OC,-1.1%,-2.4%,-7.2%,4.4%,0.5%
COc1ccccc1OCC(=O)Nc1cccc(-c2nc3ccccc3o2)c1,7.57µM*,9.6%,2.1%,5.8%,-1.6%
COc1ccc(CCNC(=O)COC(=O)/C=C/c2ccc3c(c2)OCO3)cc1,/,/,/,/,12.5%
CN1CCN(C(=O)c2cc(-c3ccco3)on2)CC1,?,3.6%,13.0%,22.9%,21.8%
O=C(O)c1ccc(N=Nc2c(O)ccc3ncccc23)cc1,1.69µM*,-30.2%,-20.4%,/,-4.2%
COc1ccc(S(=O)(=O)N2CCN(c3nn(C)c(=O)n(C)c3=O)CC2)cc1,2.2%,-0.2%,-1.7%,/,1.3%
CCOC(=O)c1sc(NC(=O)Nc2ccc(Cl)cc2)nc1C,2.69µM*,?,3.98µM*,?,2.1%
Cc1cc(Cl)ccc1N(CC(=O)NCCSCc1ccco1)S(C)(=O)=O,-2.2%,-8.5%,-7.5%,/,-0.1%
CCOc1ccc2nc(NC(=O)CSCC(=O)Nc3cc(C)on3)sc2c1,?,3.16µM*,?,/,?
Clc1ccc(-c2cn3c(n2)SCC3)cc1,19µM*,1.41µM*,1.78µM*,11.2µM*,15.1%
CCOc1ccc(NC(=O)Cn2c(=O)n(CCCCCC(=O)NCc3ccccc3)c(=O)c3sccc32)cc1,-0.8%,/,/,-7.7%,/
CCC(=O)N(c1nnc(SCC(=O)Nc2ccc(N3CCOCC3)cc2)s1)C1CC1,?,-2.0%,-1.0%,/,3.8%
COC(=O)N1CCC2(CC1)CN(C(=O)Nc1cccc(F)c1)C2,/,/,/,13.3%,/
N/C(Cc1cccs1)=N\OC(=O)COc1ccccc1Cl,23.9µM*,?,15.2%,-4.5%,23.1µM*
c1ccc2oc(SCc3nc4ccccc4s3)nc2c1,4.78µM*,/,/,?,/
SMILES,FLuc modulator,Rab9 prom act,NPC1 prom act,SMN2 splice enh,ELG1 genotoxic
CCc1ccc(C(=O)COC(=O)C(NC(=O)C2CCC(C)CC2)C(C)C)cc1 (stereo not drawn),1.69µM*,/,/,-5.7%,/
CN(C)c1ccc(/C=N\NC(=O)c2csnn2)cc1,3.79µM*,0.631µM*,0.891µM*,15.8µM*,?
CC(C)(C)n1cnc2cc(NC(=O)c3ccccc3)ccc21,6.01µM*,1.41µM*,1.41µM*,/,5.17µM*
CCC(=O)Nc1cccc(NC(=O)c2ccccc2Cl)c1,-3.5%,-2.8%,-3.1%,-21.8%,-4.3%
Cc1cc(/C=N/Nc2nc(N)ncc2[N+](=O)[O-])c(C)n1-c1cccc(C(F)(F)F)c1,1.51µM*,0.447µM*,0.891µM*,/,?
COc1cc2c(cc1NC(=O)c1ccc3c(c1)OCO3)oc1ccccc12,6.75µM*,3.16µM*,?,14.1µM*,11.6µM*
COc1ccc(/C=C/c2nc3ccccc3n2Cc2ccc(OC)c(OC)c2)cc1,0.426µM*,0.794µM*,1.58µM*,/,2.06µM*
Cc1ccc(-c2csc3nc(C)n(-n4c(C)ccc4C)c(=O)c23)o1,?,1.1%,-2.2%,-9.7%,-0.9%
COc1ccc(NC2=CC(=O)N(C)C2=O)cc1,?,?,?,11.2µM*,?
COC(=O)c1ccc(C(=O)NC(=S)Nc2nc3c(s2)CC(C)CC3)cc1 (stereo not drawn),-9.1%,3.3%,19.8%,15.8µM*,12.5%
Cc1cccc(/C=N/NC(=O)c2cc(-c3cccnc3)nc3ccccc23)c1,-2.7%,-1.0%,-6.8%,15.1%,-3.7%
O=C(NC(=S)NCc1cccnc1)c1cc2ccccc2o1,?,11.9%,0.3%,9.4%,-7.8%
Cc1[nH]c2ccccc2c1SCC(=O)N1CCCCC1,-17.4%,-0.1%,-0.7%,0.4%,-3.3%
O=C(Cc1ccccc1F)NC1CCCN(Cc2ccc(Cl)cc2)C1 (stereo not drawn),1.3%,1.5%,-38.3%,/,-8.4%
COc1ccc2c(c1)-c1nc(NC(=O)c3ccco3)sc1CC2,19µM*,19.4%,13.7%,/,13.2%
Cc1ccc(-n2ncc3c(NCc4ccco4)ncnc32)cc1C,13.5µM*,3.55µM*,2.82µM*,15.8µM*,?
Cc1noc(/C=C/N(C)C)c1S(=O)(=O)N1CCCC(C(=O)Nc2ccc(F)cc2F)C1 (stereo not drawn),2.7%,1.6%,17.6%,-3.5%,-12.4%
CC(C)CC(=O)Nc1ccc(-c2nc3ccccc3c(=O)o2)cc1,1.69µM*,0.6%,3.4%,7.6%,19.4%
CSc1ccc(C(=O)/C=C/c2ccc(N)cc2)cc1,0.757µM*,3.16µM*,?,14.1µM*,13µM*
CC(=O)Nc1ccc(NC(=S)NC(=O)c2cc3ccccc3o2)cc1,-0.5%,11.9%,7.3%,8.6%,6.1%
COc1cc(/C=N/NS(=O)(=O)c2ccc(C)cc2)ccc1OCc1cccc(C(=O)O)c1,0.426µM*,0.891µM*,2µM*,3.55µM*,20.2%
Cc1cccn2c(=O)c3cc(C(=O)NCc4ccccc4Cl)sc3nc12,-5.3%,/,/,-3.5%,/
COc1ccc(NC(=O)/C=C/c2cc(OC)c(OC)c(OC)c2)cn1,-1.0%,6.0%,-4.1%,37.1%,-0.6%
CCOCCCNc1ncnc2c1cnn2-c1ccc(C)c(C)c1,10.7µM*,/,/,/,/
CC(C)Cc1ccc(S(=O)(=O)NCC2CCCO2)cc1 (stereo not drawn),5.7%,-3.8%,-1.0%,/,-8.1%
Cc1ccc(C)c(NC(=S)c2ccc3ccccc3n2)c1,5.36µM*,3.16µM*,?,11.2µM*,?
